“And” between values parts separate entries of the source, which are not always exact repeats. Equal values may be shown once. Results filed as inconclusive are left out. Some compounds were tested as several samples or in several runs, with calls that do not always agree. The source made the active and inactive calls. The calls were made as follows, unless noted: active = hit-call score of the fitted dose curve at least 0.9, where 1 is the maximum; inactive = score below 0.9.
How the values were obtained:
[1] = CCTE_Mundy_HCI_Cortical_Synap_Neur_Matur_NeuriteCount: CCTE's Synaptogenesis and Neurite Maturation Assay in rat cortical cells for Neurite Count, Mundy Lab (AID 2284222)
In short: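 Chemical exposure runs DIV 7–12 in rat cortical cultures, glia suppressed by AraC at DIV 5; measurement is at DIV 12. Imaging-derived neurite counts are fitted against DMSO baseline.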

[2] = CCTE_Mundy_HCI_Cortical_Synap_Neur_Matur_CellBodySpotCount: CCTE's Synaptogenesis and Neurite Maturation Assay in rat cortical cells for Cell Body Spot Count, Mundy Lab (AID 2284223)
In short: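 Rat cortical neurons; AraC @ DIV 5; dose + media change DIV 7; fix DIV 12; anti-MAP2/anti-synaptophysin IF, Hoechst; HCI count of soma synaptophysin puncta/neuron; DMSO = negative control.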

[3] = CCTE_Mundy_HCI_hNP1_Pro_ResponderAvgInten: CCTE's Proliferation Assay in human neuroprogenitor cells, Mundy Lab (AID 2284224; active = hit-call score of the fitted dose curve at least 0.9, where 1 is the maximum;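 also: human neural progenitor cells hNP1 derived from WA09 embryonic stem cells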)
In short: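 Proliferation was scored as BrdU labelling intensity in human neural progenitors derived from WA09 embryonic cells, measured 26.25 hours after chemical dosing. Activity was fitted relative to DMSO.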

[4] = UKN4_HCS_LUHMES_cell_viability: Viability Assessment in the University of Konstanz (UKN) Leist Lab Neurite Outgrowth Assay in human LUHMES cells (UKN4) (AID 2284232)
In short: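 Cells switched to differentiation medium at day 0, replated on day 2 in medium lacking cAMP and GDNF, and compound-treated once attached. Live staining began 23.5 h later, imaging followed at 24 h.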

[5] = UKN2_HCS_IMR90_cell_viability: Viability Assessment in the University of Konstanz (UKN) Leist Lab Neural Crest Cell Migration Assay in human induced IMR90 Pluripotent Stem Cells (UKN2) (AID 2284233);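 also: cells exposed to compound for 24 h after a 24 h migration phase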
In short: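 After calcein-AM/Hoechst staining, viability is quantified by high-content fluorescence imaging, relative to DMSO, in iPSC (IMR90)-derived neural crest cells. Exposure lasts 24 h, starting after a 24 h migration period on PLO/laminin/fibronectin coating.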

[6] = CCTE_Mundy_HCI_Cortical_NOG_NeuronCount: CCTE's Neurite Outgrowth Assay in rat cortical cells for Neuron Count, Mundy Lab (AID 2284236; active = hit-call score of the fitted dose curve at least 0.9, where 1 is the maximum;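 also: neurons counted by imaging betaIII-tubulin and Hoechst stained cortical cells; cells exposed to compound for about 48 hours before fixation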)
In short: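 Read-out: neuron number by high-content imaging of betaIII-tubulin (Alexa Fluor-488) and Hoechst-labelled rat primary cortical cells.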

[7] = CCTE_Mundy_HCI_Cortical_NOG_BPCount: CCTE's Neurite Outgrowth Assay in rat cortical cells for Branch Point Count, Mundy Lab (AID 2284237);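 also: branch points counted about two days after chemical exposure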
In short: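 Measured 50.33 h after dosing, this morphology endpoint uses rat primary cortical cultures labelled for betaIII-tubulin. Branch points are quantified by high-content imaging, with DMSO as negative control and baseline.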

[8] = CCTE_Mundy_HCI_hNP1_Casp3_7: CCTE's Caspase-Glo 3/7 Assay in human neuroprogenitor cells for Apoptosis, Mundy Lab (AID 2284240)
In short: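 Apoptosis is scored by activated caspase-3/7 luminescence in WA09-derived neural progenitor cells, measured 26.5 h after chemical dosing. Values represent gain of signal relative to DMSO vehicle.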

[9] = CCTE_Mundy_HCI_hN2_NOG_NeuriteLength: CCTE's Neurite Outgrowth Assay in human hN2 cells for Neurite Length, Mundy Lab (AID 2284220; active = hit-call score of the fitted dose curve at least 0.9, where 1 is the maximum)
In short: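 Plate hNP1-derived neurons, then add chemical 2 h later as a 1/10 dilution. Stain with anti-βIII-tubulin then Alexa Fluor-488 secondary, and image automatically to measure neurite length.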

[10] = CCTE_Mundy_HCI_hN2_NOG_NeuronCount: CCTE's Neurite Outgrowth Assay in human hN2 cells for Neuron Count, Mundy Lab (AID 2284221; active = hit-call score of the fitted dose curve at least 0.9, where 1 is the maximum)
In short: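 Read-out is the number of betaIII-tubulin-positive neurons imaged by automated high-content analysis, with DMSO as negative control.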

[11] = TAMU_HCS_1.5hr_SingleDonor1434_Cytotoxicity: Cytotoxicity Assessment using High-content Screening (HCS) Fluorescent Imaging for the Texas A&M University (TAMU) 1.5-hr Human Induced Pluripotent Stem Cell (iPSC)-derived Cardiotoxicity Assay (AID 2284234; active = hit-call score of the fitted dose curve at least 0.9, where 1 is the maximum)
In short: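 Nuclear counts from Hoechst 33342 imaging define cytotoxicity here, with EC10 (10% cell-count loss relative to DMSO) as point of departure. iPSC cardiomyocytes received 0.2-100 uM test chemical in 0.5% DMSO for 1.5 h at 37 C.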

[12] = BSK_BT_PBMCCytotoxicity: PBMC Cytotoxicity Assessment in the BioMAP Diversity Plus: BT Assay (AID 2284225); details: primary human B cells with PBMC;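 also: PBMC viability measured by Alamar Blue dye reduction fluorescence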
In short: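 Viability by Alamar Blue reduction (6 h, ex/em 546/580 nm) after 90 h culture of SEB/TSST-1-activated PBMC (20 ng/mL each) given compound 1 h before activation. DMSO served as baseline for curve fitting.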

[13] = read-out: Secreted IgG (sIgG), gene 3500; assay: BSK_BT_sIgG: BioMAP Diversity Plus: BT Assay for Secreted IgG (sIgG) Biomarker Activity (AID 2284226); details: primary human B cells with PBMC
In short: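 Cells (B cells with peripheral blood mononuclear cells) are dosed, cultured 24 h, then supernatant IgG is measured by ELISA. DMSO serves as negative control; curves are fitted for signal increase.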

[14] = BSK_BT_Bcell_Proliferation: Viability Assessment in the BioMAP Diversity Plus: BT Assay for B cell Proliferation (AID 2284227); details: primary human B cells with PBMC
In short: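 SRB-based protein staining (0.1% SRB after 10% TCA fixation, 560 nm) quantifies proliferation in human B cells co-cultured with PBMC, 72 h post-dosing, with signal gain scored relative to DMSO negative control.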

[15] = read-out: Interleukin 6 (IL6), IL6 (gene 3569); assay: BSK_BT_xIL6: BioMAP Diversity Plus: BT Assay for Interleukin 6 (IL6) Biomarker Activity (AID 2284228); details: primary human B cells with PBMC
In short: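 B cells and peripheral blood mononuclear cells (human primary co-culture) were dosed with chemical, and after 24 h IL-6 released into the medium was measured by Luminex xMAP. Responses were analysed as gain of signal over DMSO control.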

[16] = read-out: Interleukin 17A (IL17A), IL17A (gene 3605); assay: BSK_BT_xIL17A: BioMAP Diversity Plus: BT Assay for Interleukin 17A (IL17A) Biomarker Activity (AID 2284229); details: primary human B cells with PBMC
In short: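 Secreted IL-17A was the measured endpoint, read by Luminex xMAP multiplex in supernatants of a human B cell/PBMC co-culture harvested 24 h after chemical dosing. Signal increase relative to DMSO defined activity.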

[17] = read-out: Vascular cell adhesion molecule 1 (VCAM1), VCAM1 (gene 7412); assay: BSK_MyoF_VCAM1: BioMAP Diversity Plus: MyoF Assay for Vascular cell adhesion molecule 1 (VCAM1) Biomarker Activity (AID 2284231); details: primary human lung fibroblasts
In short: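 ELISA read-out of VCAM-1 on human lung fibroblasts 24 h after chemical treatment, with positive-direction curve fitting relative to DMSO controls. Parallel cultures were stained with sulforhodamine B for total protein to flag overt cytotoxicity.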

[18] = read-out: Collagen I, COL1A1 (gene 1277); assay: BSK_MyoF_CollagenI: BioMAP Diversity Plus: MyoF Assay for Collagen I Biomarker Activity (AID 2284238); details: primary human lung fibroblasts
In short: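 Lung fibroblasts (human primary) dosed, 24 h; Collagen I by ELISA; positive-direction fit vs DMSO control. Parallel SRB total-protein staining (0.1% SRB, 10% TCA fixation, 560 nm) flags overt cytotoxicity.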

[19] = read-out: Collagen III, COL3A1 (gene 1281); assay: BSK_MyoF_CollagenIII: BioMAP Diversity Plus: MyoF Assay for Collagen III Biomarker Activity (AID 2284239); details: primary human lung fibroblasts
In short: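 ELISA read-out of collagen III from human lung fibroblasts after 24 h of chemical treatment. The DMSO control served as negative control and baseline, with values fitted in the positive direction.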

Measured: AC50

O=C1C2(Cl)C3(Cl)C4(Cl)C(Cl)(Cl)C5(Cl)C3(Cl)C1(Cl)C5(Cl)C24Cl (centres undefined)
active: [1] 24.1 µM | [2] 9.8 µM | [3] 21.7 µM | [4] 7.53 µM | [5] 3.06 µM | [6] 15 µM | [7] 7.19 µM | [8] 20.1 µM

CCOP(=S)(OCC)Oc1nc(Cl)c(Cl)cc1Cl
active: [9] 28.4 µM | [10] 17.1 µM | [1] 30 µM | [2] 83.2 µM | [3] 24.3 µM and 73.3 µM | [4] 231 µM | [6] 9.92 µM and 75.5 µM | [7] 29.8 µM | [8] 7.91 µM and 89.6 µM
inactive: [2] | [5] | [11]

CC(C)CCCCCCOC(=O)c1ccccc1C(=O)OCCCCCCC(C)C
inactive: [12] | [13] | [14] | [15] | [16] | [17] | [18] | [19]

COP(=S)(OC)Oc1ccc(Sc2ccc(OP(=S)(OC)OC)cc2)cc1
active: [13] 28.9 µM | [18] 28.7 µM | [19] 28.6 µM
inactive: [12] | [14] | [15] | [16] | [17]

O=C(O)CCC(F)(C(F)(F)F)C(F)(F)F
inactive: [12] | [13] | [14] | [15] | [16] | [17] | [18] | [19]

C=C(C)C(=O)[O][Sn]([CH2]CCC)([CH2]CCC)[CH2]CCC
active: [1] 0.223 µM | [2] 0.142 µM | [3] 0.249 µM | [4] 0.181 µM | [5] 0.272 µM | [6] 0.0826 µM | [7] 0.0846 µM | [8] 2.77 µM

COC(=O)c1sccc1S(=O)(=O)NC(=O)Nc1nc(C)nc(OC)n1
inactive: [12] | [13] | [14] | [15] | [16] | [17] | [18] | [19]

Nc1ccc(-c2ccc(N)c(Cl)c2)cc1Cl
inactive: [12] | [15]
active: [13] 6.09 µM | [14] 20 µM | [16] 12.8 µM | [17] 20 µM | [18] 13.7 µM | [19] 3.17 µM

CCOP(=S)(OCC)Oc1ccc(S(C)=O)cc1 (centres undefined)
inactive: [12] | [13] | [14] | [15] | [16] | [17] | [18] | [19]

CCSC(C)CC1CC(=O)C(C(CC)=NOC/C=C/Cl)=C(O)C1 (centres undefined)
inactive: [12] | [13] | [14] | [15] | [16] | [17] | [18] | [19]

Source: PubChem BioAssay (EPA / NIEHS)
